Out of some 420,000 compounds screened, about 64,000 (15%) were called active. Not shown: some 27% with an inconclusive outcome. Calls follow the shape of the dose curve; as a rule, active = well fitted inhibition curve with a large enough effect; inconclusive = small, poorly fitted or top-dose-only effect; inactive = flat fitted curve, though single readings scatter. Only a sample is shown. Entries that show only a call come without a potency. Peptide text beside a SMILES is read from it.
Potency is read from the fitted curve at half-maximal effect.

This test is described as follows: qHTS for Inhibitors of human tyrosyl-DNA phosphodiesterase 1 (TDP1): qHTS in cells in absence of CPT. Also: nearly all actives have a fitted effect of over 55% in size. Conditions: DT40 Tdp1-/- hTDP1 cells, no CPT, ATP luminescence, 48 h; activity change, negative = growth inhibition: at 46.2 µM (top of the series). In short, it runs like this:
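Growth kinetics read by CellTiter-Glo luminescence after ≥48 hr at 37 °C. Cells: DT40 Tdp1-/- stably carrying human TDP1, 400 per well, compound exposure in the absence of CPT (DMSO vehicle).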
On to `COc1ccc(N(CC(=O)NCCSCc2cccc(Cl)c2)S(C)(=O)=O)cc1`, for which the Potency result is “inactive”.
The value for `Cc1ccnc(NS(=O)(=O)c2ccc(NC(=O)c3oc4ccc(F)cc4c3C)cc2)n1` was “inactive”; that for `O=C1/C(=C/c2ccc3c(c2)OCO3)Oc2cc(OCC(=O)N3CC(O)C[C@H]3C(=O)O)ccc21` (some centres not stated) was “inactive”; that for `CCN(CC)CCCNC(=O)Cn1cnc2sc(C)c(S(=O)(=O)N3CCN(c4ncccn4)CC3)c2c1=O` was “inactive”.
The value for `Cc1ccc(C(=O)Nc2ccccc2-c2ccccc2)cc1S(=O)(=O)Nc1ccccc1` was 14.6 µM (active); that for `O=[n+]1c2c(n([O-])c3cc(Br)ccc31)CCC2` was “inactive”; that for `CCOc1cc(C)ccc1OCc1nnc(SCC(=O)Nc2cccc(C(=O)O)c2)n1-c1ccccc1` was “inactive”.
On to `COc1ccc(/C=C2/C(=O)OCc3cc(OC)c(OC)cc32)c(OC)c1`, for which the Potency was 29.1 µM (active).
The value for `COc1ccccc1NC(=O)CSc1nnc(CNC(=O)c2ccccc2F)o1` was “inactive”; that for `C=CCn1c(SCC(=O)NCCCO)nc2sc3c(c2c1=O)CCC3` was “inactive”; that for `CN(CC(=O)O)S(=O)(=O)c1ccc2oc3ccccc3c2c1` was “inactive”.
The value for `O=C(CSc1nc2ccccc2[nH]1)c1cccs1` was “inactive”.
The value for `CC(C)C1C(=O)N(Cc2cn(CCC3OCCO3)nn2)CCS(=O)(=O)N1Cc1ccc(-c2ccccc2C(F)(F)F)cc1` (configuration not stated) was 25.9 µM (active); that for `CC(=O)c1ccc2c(c1)c1ccccc1n2CC(C)C` was “inactive”; that for `CN(C)S(=O)(=O)c1ccc(NC(=O)N2CCOCC2)cc1` was “inactive”.
In the case of `Cc1cc(Cl)c(S(=O)(=O)NCC2CCCO2)cc1OCC(N)=O` (configuration not stated), the Potency result is “inactive”.
The value for `Cc1ccc(CNC(=O)CCCNC(=O)c2ccc(Cl)cc2)n1C` was “inactive”.
The value for `O=C(Nc1ccccc1)Nc1nnc(COc2ccccc2F)s1` was 10.3 µM (active); that for `O=C(NCc1ccco1)/C(=C/c1cccc([N+](=O)[O-])c1)NC(=O)c1ccco1` was “inactive”.
`O=C(Nc1cccc(F)c1)N1CC2(CCN(C(=O)c3csnn3)CC2)C1`: the Potency result is “inactive”.
For the compound `CC(=O)OCC(COC(C)=O)OC(C)=O`, the Potency result is “inactive”.
In the case of `COC(=O)c1ccc(Nc2ncnc3sccc23)cc1`, the Potency result is “inactive”.
The value for `CCOC(=O)C1(Cc2cccc(OC)c2)CCN(C(C)COC)CC1` (configuration not stated) was “inactive”.
The value for `O=c1[nH]nc(Cc2ccccn2)c2ccccc12` was “inactive”; that for `CC1=NN(C(=O)c2ccccc2Br)C(O)(c2cccnc2)C1` (configuration not stated) was “inactive”; that for `COC(=O)c1ccc(C(=O)OC)c(NC(=S)N2CCN(c3ccc(F)cc3)CC2)c1` was “inactive”.
The value for `O=C(Cc1c(F)cccc1Cl)N1CCN(C(=O)c2ccco2)CC1` was “inactive”.
Consider `CCCCC[C@H]1CN(C2CCCCC2)C(=O)[C@@H]1CC(=O)NCc1ccc(OC)cc1`, for which the Potency is 10 µM (active).
The value for `CC1(C)CC(=O)C=C(c2ccccc2CO)C1=O` was “inactive”.
The value for `CCc1ccccc1NC(=O)Cc1cn(C)c2ccccc12` was “inactive”; that for `COc1ccc(Cl)cc1NC(=O)CN(C)C(=O)c1cc(-c2cccs2)nn1-c1ccccc1` was 18.4 µM (active).
The value for `CC(=O)NC(C(=O)NCC(N)=O)C(C)C` (configuration not stated) (HELM PEPTIDE1{[ac].[CC(C)C(N[*:1])C(=O)[*:2]].G.[am]}$$$$V2.0) was “inactive”; that for `O=C(Nc1c(Br)cc2c(c1Br)Cc1ccccc1-2)C(F)(F)F` was “inactive”; that for `CCOC(=O)CCCNC(=O)COC(=O)c1cc(Br)c(Br)s1` was “inactive”.
On to `O=C(NCc1cccs1)C1CCN(S(=O)(=O)c2ccc(Cl)cc2)CC1`, for which the Potency result is “inactive”.
The value for `C=CCSc1nc2c(c(=O)[nH]1)C(C(C)C)C(C#N)=C(N)O2` (configuration not stated) was “inactive”; that for `COc1ccc([C@H]2CC(=O)C=C(/C=C/c3ccccc3)C2)cc1` was “inactive”; that for `Cc1ccc(S(=O)(=O)NN=C2CC(C)(C)CC(=O)C2(C)C)cc1` was “inactive”.
The value for `CCOC(=O)N1CCC(=NNC(N)=O)CC1` was “inactive”; that for `CCCCCCOc1ccc(OC(=O)c2cccnc2)cc1` was 13 µM (active).
Consider `C[C@H](NC(=O)c1[nH]cnc1C(=O)Nc1nccs1)c1ccccc1`, for which the Potency entry is “inactive”.
The value for `O=C(CN1CCN(S(=O)(=O)c2ccc(F)cc2)CC1)NC1CC1` was “inactive”; that for `COc1ccc(C(=O)OCC(=O)Nc2cccc(C(C)=O)c2)cc1OC` was “inactive”; that for `Cc1nc2ccn(Cc3cccs3)c(=O)c2cc1C(=O)NCc1ccc(Cl)cc1` was 16.4 µM (active).
The value for `O=C(CC1SCCNC1=O)Nc1ccc(Cl)c(Cl)c1` (configuration not stated) was “inactive”; that for `Cc1ccc(CCN2CC(C(=O)O)CC2=O)cc1` (configuration not stated) was “inactive”; that for `Cc1ccc(N2C(=O)CN=C2Nc2nc(C)cc(C)n2)cc1` was “inactive”.
Turning to `CCOc1ccc(CNC(=O)C2CCCN(S(=O)(=O)N(CC)c3ccc(OCC)cc3)C2)cc1` (configuration not stated), the Potency is 20.6 µM (active).
The value for `CC(C)C(C(=O)NC1CCCCC1)N(CC1CCCO1)C(=O)CNS(=O)(=O)c1ccc(F)cc1` (configuration not stated) was “inactive”.
The value for `O=C(NCc1ccccc1Cl)c1csc2c1CCCCC2` was “inactive”; that for `CCCCN(C)CCNC(=O)CSCc1ccc(C)cc1` was “inactive”.
The value for `Cc1ccc(-c2cccc([C@H]3[C@@H]4C=CC[C@@H](C)[C@@H]4C(=O)N3Cc3ccccc3)c2)cc1` was 20.6 µM (active); that for `CCN(CC)c1ccc(NC(=O)CN2C(=O)c3cccnc3Oc3ccc(Cl)cc32)c(C)c1` was 13 µM (active).
In the case of `CCOc1ccc(Oc2nc(C)cc(OC)n2)nn1`, the Potency result was “inactive”.
The value for `O=C(c1ccccc1Cl)N(Cc1ccccc1F)N1C(=O)CCCC1=O` was “inactive”.
The value for `COc1ccc(CCNC(=O)CCCCn2c(=O)c3ccccc3n(Cc3ccccc3)c2=O)cc1OC` was 20.6 µM (active); that for `CC(=O)Nc1ccccc1OC(=O)N1CCOCC1` was “inactive”.
The value for `Cc1cc(C)c(C#N)c(SCC(=O)NN2CC(=O)N(c3ccccc3F)CC2=O)n1` was “inactive”.
With `CCOC(=O)C(CCOc1cccc(CC)c1)C(=O)OCC`, the Potency entry was “inactive”.
The value for `Cc1ncc([N+](=O)[O-])n1CCOC(=O)c1ccc(Br)cc1` was “inactive”; that for `Cc1ccc(S(=O)(=O)c2cc3c(=O)n4cccc(C)c4nc3n(CCc3ccccc3)c2=N)cc1C` was “inactive”; that for `Cc1ccsc1C(=O)OCC(=O)Nc1cccc(F)c1` was “inactive”.
The value for `CCOC(=O)c1cnc2c(C)cc(Cl)cc2c1NCCc1ccc(OC)c(OC)c1` was “inactive”.
As to `COc1ccccc1C(=O)OCC(=O)NCCNC(=O)COC(=O)c1ccccc1OC`, the Potency entry was “inactive”.
The value for `CCOC(=O)c1cnc2[nH]c3ccccc3n2c1=O` was “inactive”; that for `CCOC(=O)C1=CCC2C(=O)N(Cc3ccccc3)C(=O)C12` (configuration not stated) was “inactive”.
Regarding `COc1ccccc1CNC(=O)Cn1nc(C)c2nn(-c3ccc(Cl)cc3)c(C)c2c1=O`, the Potency is 23.1 µM (active).
The value for `CC(=O)Nc1ccc(S(=O)(=O)N2CCC(C(=O)NC3CC3)CC2)cc1` was “inactive”; that for `COc1ccc(CC(N)c2csc(NC(=O)Nc3ccc(C(C)C)cc3)n2)cc1` (configuration not stated) was 6.51 µM (active).
The value for `CCOC(=O)CSc1ncc(-c2cccc(Cl)c2)cn1` was “inactive”; that for `O=C(NCCCn1ccnc1)/C(=C\c1ccccc1F)NC(=O)c1ccccc1` was “inactive”.
The value for `CCc1nc2ccc(C(=O)N3CCN(S(=O)(=O)CC)CC3)cn2c1N(C=O)CCC(C)C` was “inactive”.
As to `Cc1ccccc1-c1nc(NC(C)C)nc2cc(-c3ccccc3)sc12`, the Potency was 20.6 µM (active).
The value for `COC(=O)CSc1nc2ccccc2c(=O)n1Cc1ccccc1` was “inactive”; that for `CCN(CC)CCCNC(=S)N(CCO)Cc1cc2cc3c(cc2[nH]c1=O)OCO3` was “inactive”.
The value for `COc1cc(/C=C/C(=O)OCC(=O)NC(=O)NCc2ccccc2)ccc1OCC#N` was “inactive”.
Take `Cn1ccs/c1=N\S(=O)(=O)c1ccc(C(C)(C)C)cc1`: the Potency entry was “inactive”.
The value for `CCCCC(O)C1=C[N+](=O)CC=C1` (configuration not stated) was “inactive”; that for `Cc1ccc(NC(=S)N2CCCC(c3ccccc3)=N2)cc1` was “inactive”.
The value for `C#CCNC(=O)C[C@@H]1C[C@@]2(C(=O)OCC)CCCC=C2N(Cc2ccco2)C1=O` was “inactive”; that for `CCCNC(=O)C1CC(=O)N(c2ccc(OCC(=O)Nc3cccc(C)c3C)cc2)C1` (configuration not stated) was “inactive”; that for `CC(C)Oc1ccc(CN2CCC2(C)C(=O)NCc2ccc(C(F)(F)F)cc2)cc1` (configuration not stated) was 14.6 µM (active).
For `Cc1onc(-c2c(F)cccc2Cl)c1C(=O)N(C)CC(=O)Nc1cccc(F)c1`, the Potency entry was “inactive”.
The value for `Cc1ccc2c(c1)NCC(C(=O)NC1CCC(C)CC1)O2` (configuration not stated) was “inactive”.
The value for `CCOc1ccc(CNC(=O)c2cc(=O)[nH]c3ccc(S(=O)(=O)N4CCCCC4)cc23)cc1` was “inactive”.
The value for `Cc1c(C(=O)N(C)C)sc2c1c(=O)n(-c1ccc(F)cc1)c(=O)n2CC(=O)N(C)c1ccccc1` was “inactive”.
For the compound `Cc1coc2c1c(C)cc1oc(=O)c(CC(=O)NCC(=O)N[C@H](C(=O)O)C(C)C)c(C)c12`, the Potency entry is “inactive”.
The value for `COc1ccc(Cl)cc1NC(=O)CSc1nc2ccccc2c2nc(-c3ccccc3)nn12` was “inactive”; that for `O=C1CCN(CCCc2ccccc2)CCN1CCO` was “inactive”; that for `COC(=O)c1cc(NC(=O)C2C3C=CC(C3)C2C(=O)O)cc(C(=O)OC)c1` (configuration not stated) was “inactive”.
Regarding `CC[N+]1(CC)CC2=Cc3ccccc3CC2C1` (configuration not stated), the Potency result is “inactive”.
With `COc1cc2sc(C)nc2cc1C`, the Potency result was “inactive”.
Consider `CCCc1nc(-c2cc3cc(C)ccc3[nH]c2=O)no1`, for which the Potency result is “inactive”.
For the compound `CC(C)CN1CCNC(=O)C1CC(=O)N(C)CC1CCOCC1` (configuration not stated), the Potency result was “inactive”.
The value for `COc1ccccc1OCCNCC(O)COc1cccc2[nH]c3ccccc3c12` (configuration not stated) was 16.4 µM (active); that for `CC(C)C[C@@H]1COc2cc(N3CCC[C@@H]3CO)ccc2S(=O)(=O)N1` was “inactive”.
The value for `CC(C)S(=O)(=O)c1oc(-c2ccc(F)cc2)nc1S(=O)(=O)c1ccc(F)cc1` was 0.326 µM (active); that for `CC(C)c1cccc(C(C)C)c1Nc1cn[nH]c1` was 20.6 µM (active).
The value for `O=S(=O)(NC1CCCCC1)c1ccc(F)c2ccccc12` was “inactive”.
As to `C=C1C([C@@]2(C)C(OC(C)=O)CC(=O)O[C@@](C)(COC(C)=O)C2CC(=O)OC)C(OC=O)C(OC(=O)C(O)C(C)CC)[C@]2(C)C(c3ccoc3)CC(=O)C12O` (some centres not stated), the Potency is 4.61 µM (active).
With `CC1CCN(c2ccc([N+](=O)[O-])c(SCCO)c2)CC1`, the Potency is 23.1 µM (active).
The value for `COc1ccc(NC(=O)CSc2nncc(=O)n2N)cc1OC` was “inactive”.

Values taken from PubChem BioAssay AID686978 (National Center for Advancing Translational Sciences (NCATS), 2013).
